LYPLA2 counter – LYPLA2 inhibitors, primary screen, counter-screen for PME1 inhibitor project, biochemical, fluorescence polarization, FP-Rh probe ABPP; Acyl-protein thioesterase 2 (Homo sapiens), O95372; recombinant LYPLA2; inhibition, % at 5.9 µM; 0.38% of 320,000 active; AID 2177, 2009;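 active = inhibition above the screen-wide mean plus 3 SD, limit set per campaign, cut at about 26% in these data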
Target sequence (O95372 whole entry, looked up): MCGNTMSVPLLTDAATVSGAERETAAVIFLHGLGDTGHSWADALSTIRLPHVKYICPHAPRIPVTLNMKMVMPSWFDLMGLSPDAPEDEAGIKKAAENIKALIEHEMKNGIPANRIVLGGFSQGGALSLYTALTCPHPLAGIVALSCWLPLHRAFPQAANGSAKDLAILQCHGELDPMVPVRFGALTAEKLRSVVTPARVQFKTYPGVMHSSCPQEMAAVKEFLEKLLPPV
PME-1 inh – PME-1 inhibitors via competitive probe labeling, primary screen, biochemical, fluorescence polarization, FP-Rh probe, HTS; AID 2130, 2009; recombinant PME-1; Protein phosphatase methylesterase 1 (Homo sapiens), Q9Y570; inhibition, % at 5.9 µM; 0.53% of 320,000 active;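 active = inhibition above the campaign mean of all compounds plus 3 SD, cut at about 26% in these data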;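 note: competitive labeling of PME-1 active site by serine hydrolase directed probe; inhibitors block probe labeling so polarization falls and inhibition rises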
Target sequence (Q9Y570 whole entry, looked up): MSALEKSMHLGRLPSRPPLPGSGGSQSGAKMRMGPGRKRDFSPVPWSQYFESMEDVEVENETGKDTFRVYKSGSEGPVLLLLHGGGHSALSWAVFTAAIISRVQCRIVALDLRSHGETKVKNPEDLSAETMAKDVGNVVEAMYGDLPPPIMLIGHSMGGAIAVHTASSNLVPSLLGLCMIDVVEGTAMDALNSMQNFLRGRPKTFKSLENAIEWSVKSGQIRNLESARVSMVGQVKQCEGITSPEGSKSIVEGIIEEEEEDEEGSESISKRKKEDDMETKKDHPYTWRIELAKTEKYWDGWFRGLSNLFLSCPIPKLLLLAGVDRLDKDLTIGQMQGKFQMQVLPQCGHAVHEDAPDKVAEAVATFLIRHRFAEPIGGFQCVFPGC
GSTO1 counter – inhibitors of recombinant GSTO1, primary screen, counter-screen for RBBP9 inhibitor project, biochemical, fluorescence polarization. Glutathione S-transferase omega-1 (Homo sapiens), P78417. activity-based probe fluorescence polarization. inhibition, % at 5.96 µM. 1.1% of 300,000 active;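 active = inhibition above the campaign mean inhibition plus 3 SD, cut at about 35% in these data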
Fam108B counter – mouse Fam108B serine hydrolase inhibitors, primary screen, counter-screen for RBBP9 inhibitor project, biochemical, fluorescence polarization | recombinant Fam108B, FP-Rh probe fluorescence polarization | inhibition, % at 9.51 µM | 0.33% of 300,000 active | AID 1947, 2009;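 active = inhibition above the screen mean inhibition plus 3 SD, computed separately per campaign, cut at about 18% in these data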;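 note: inhibitors lower polarization as less probe binds the enzyme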
LYPLA1 inh – LYPLA1 inhibitors, primary screen, counter-screen for PME1 inhibitor project, biochemical, fluorescence polarization, FP-Rh probe ABPP; recombinant LYPLA1; AID 2174, 2009; inhibition, % at 5.9 µM; 0.16% of 320,000 active; Acyl-protein thioesterase 1 (Homo sapiens), O75608;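 active = inhibition above the mean of all tested compounds plus 3 SD, set per campaign, cut at about 14% in these data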;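 note: inhibitors block serine hydrolase probe labeling of LYPLA1 so polarization falls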
PAD4 inh – human PAD4 inhibitors, primary screen, biochemical, fluorescence polarization, 1536-well format | recombinant PAD4, RCA probe fluorescence polarization | AID 485272, 2010 | 0.41% of 330,000 active | inhibition, % at 6.36 µM;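 active = percent inhibition above a cutoff equal to the mean of all tested compounds plus 3 SD, cut at about 15% in these data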
GSTO1 inh conf – GSTO1 inhibitor hit confirmation, counter-screen for RBBP9 inhibitor project, biochemical, fluorescence polarization, triplicate; recombinant GSTO1, probe fluorescence polarization; inhibition, % at 5.96 µM; 54% of 2,400 active; AID 2176, 2009; shares compounds with GSTO1 counter;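 active = inhibition above the primary screen's cutoff, its mean inhibition plus 3 SD, cut at about 35% in these data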;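 note: loss of polarization as inhibitors block binding of rhodamine sulfonate ester activity probe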
GSTO1 recomb ABPP – inhibitors of purified human GSTO1, late-stage follow-up, biochemical, gel ABPP, SE-Rh probe, percent inhibition; shares compounds with GSTO1 counter; recombinant GSTO1, gel ABPP SE-Rh probe fluorescence; inhibition, % at 1 µM; 30% of 130 active; AID 463110, 2010;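 active = inhibition of the enzyme GSTO1 above about 75%, limit read from the data; inactive = inhibition below that limit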
Each line names hits and unclear results; the compound was inactive in the other large screens (follow-up assays come after a bar, where shown). Sampled rows, rich in hits. Any-hit rate of the full collection: about 1.8%.

CC(=O)c1c(C)oc2c1C(=O)c1ccccc1C2=O	GSTO1 counter 45.9 | GSTO1 inh conf 56.3
CCOC(=O)N1CCN(CC(=O)Nc2ccc(F)cc2F)CC1	GSTO1 counter 43.0 | GSTO1 inh conf inactive
COc1cccc(-c2nc(CCl)cs2)c1OC	GSTO1 counter 61 | GSTO1 inh conf 99 | GSTO1 recomb ABPP inactive
O=C(/C(=N/N=C/c1ccc(O)c(O)c1O)c1ccccc1)c1ccccc1	GSTO1 counter 50.4 | GSTO1 inh conf inactive
COc1ccc(N(CC2CO2)S(=O)(=O)c2ccc(C)cc2)cc1 (stereo not given)	GSTO1 counter 81 | GSTO1 inh conf 85 | GSTO1 recomb ABPP inactive
COc1ccc(NC(=O)CCCSc2ccccc2)cc1	none
Cc1c(NC(=O)C(C)OC(=O)c2ccc([N+](=O)[O-])s2)c(=O)n(-c2ccccc2)n1C (stereo not given)	GSTO1 counter 43.9 | GSTO1 inh conf inactive
COCc1cc(C)nc(SCC(=O)Nc2ccc3[nH]c(=O)[nH]c3c2)c1C#N	none
O=c1cccc(-c2ccccc2)[nH]1	none
COc1cc(/C=N/NC(=O)Cc2ccccc2)cc([N+](=O)[O-])c1O	none
COC(=O)c1ccccc1NCc1cc(=O)oc2cc(O)c(O)cc12	GSTO1 counter 43 | GSTO1 inh conf inactive
Cn1c(N)c(C(=O)COC(=O)c2cc(S(=O)(=O)N3CCOCC3)ccc2F)c(=O)n(C)c1=O	none (no result: LYPLA2 counter, PME-1 inh, GSTO1 counter, Fam108B counter, LYPLA1 inh)
CC(Oc1ccccc1)C(=O)N=Nc1c(O)[nH]c2ccc([N+](=O)[O-])cc12 (stereo not given)	GSTO1 counter 61 | GSTO1 inh conf 74
CC(C)=C1C(=O)NN(c2cccc(Cl)c2)C1=O	none
O=C(Nc1cccc([N+](=O)[O-])c1)c1cccc(C(=O)Nc2cccc([N+](=O)[O-])c2)c1	none
COc1cc(C(C)=O)ccc1OCc1cc(C(=O)N2CCSCC2)no1	none
O=C(c1ccc(Br)o1)N1CCN(c2ccc3nnc(-c4ccccc4)n3n2)CC1	GSTO1 counter 39.9 | GSTO1 inh conf inactive
CC(=O)Nc1ccc(S(=O)(=O)NCCC(=O)Nc2ccc(C)c(Cl)c2)cc1	none
CCOC(=O)c1c(C)[nH]c(C)c1C(=O)COC(=O)c1cccc(S(=O)(=O)NC)c1	GSTO1 counter 40.2 | GSTO1 inh conf inactive
CC1=NN(c2ccccc2)C(=O)/C1=C\N(O)c1ccccc1	GSTO1 counter 48 | GSTO1 inh conf 41
CCOC(=O)N1CC=C2C(C#N)=C(N)C(C#N)(C#N)[C@H](c3ccsc3)[C@H]2C1	none
O=C(NCCc1ccc(O)c(O)c1)C1COc2ccccc2O1 (stereo not given)	GSTO1 counter 55.0 | GSTO1 inh conf inactive
O=C(CCc1nnc(C2(c3ccc(Cl)cc3)CCC2)o1)NCCCn1cccn1	none
CC(=O)Nc1ccc(S(=O)(=O)N2CCN(S(=O)(=O)N3CCC(C)CC3)CC2)cc1	none
CCN(CC)C(=O)C1CCCN(Cc2ccc3ccccc3c2)C1 (stereo not given)	none
Cc1cccc(C(C(=O)NC2CCCC2)N(C(=O)c2csnn2)C2CC2)c1 (stereo not given)	none
O=S(=O)(c1ccccc1)N(CC1CO1)c1ccccc1 (stereo not given)	GSTO1 counter 71 | GSTO1 inh conf 83 | GSTO1 recomb ABPP inactive
O=C(Nc1ccc(-c2csc(Nc3cccc(C(F)(F)F)c3)n2)cc1)c1ccccc1	none
O=C(c1cc(COc2ccc(F)cc2F)on1)N1CC2C[C@@H]3CC1C[C@H](C2)C3	none
CCOC(=O)CSc1nc2cc3c(cc2cc1C#N)OCO3	none
CCCCOc1cccc(C(=O)NC(=S)Nc2ccc(Cl)c(C(=O)O)c2)c1	none
COC(=O)CCC(=O)OC1(C)C(=O)C=C2C=C3CCCN3C=C2C1=O (stereo not given)	GSTO1 counter 38.3 | GSTO1 inh conf inactive
COc1cccc(NC(=O)NC2(C(F)(F)F)Oc3ccccc3O2)c1	GSTO1 counter 41.2 | GSTO1 inh conf inactive
O=C(CCn1c(=O)[nH]c2ccsc2c1=O)N1CCN(c2cccc(Cl)c2)CC1	none
COc1cc(/C=N/N2CCN(Cc3ccc(Cl)cc3)CC2)ccc1OC(C)=O	none
CN(C)S(=O)(=O)c1cccc(NC(=S)NC(=O)C2CCCCC2)c1	none
CCc1ccc[n+](-c2nc3ccccc3nc2C(=C=[N-])C#N)c1	GSTO1 counter 52.6 | GSTO1 inh conf 41.9
Cc1ccc(NC(=O)CCc2c(C)nn(-c3ccc(N4CCCCC4)nn3)c2C)cc1	none
Cc1nnc(N/N=C/c2ccc([N+](=O)[O-])cc2)n1N	none
CC(C)(C)N=C1SCC(C)(/C=N/O)S1 (stereo not given)	GSTO1 counter 42 | GSTO1 inh conf inactive
Oc1[nH]c2c(Cl)cc(Cl)cc2c1N=NC(=S)NCC1CCCO1 (stereo not given)	GSTO1 counter 51.3 | GSTO1 inh conf inactive
CCCCC[n+]1ccn(C2=C([O-])c3ccccc3C(=O)/C2=N\S(=O)(=O)c2ccc(Br)cc2)c1	GSTO1 counter 47 | GSTO1 inh conf inactive
Cc1ccc(NC(=O)CN2C(=O)NC(C)(CCc3ccccc3)C2=O)cc1 (stereo not given)	none
O=C(CCc1nc2ccccc2s1)N1CCN(c2ccccc2)CC1	none
COCCCNC(=O)CN1C(=O)CSc2ncccc21	none
COc1ccc2c(c1)CC/C(=C\Nc1ccc3c(c1)OCO3)C2=O	PME-1 inh 31.8, GSTO1 counter 68.7 | GSTO1 inh conf 62.0
CC1CCCCN1C(=O)Cn1c(=O)oc2cc(S(=O)(=O)N3CCCC3)ccc21 (stereo not given)	none
O=C1CC(NC(=O)C(F)(F)F)=NN1c1ccccc1	GSTO1 counter 44.3 | GSTO1 inh conf inactive
Nc1cc(N)c(OCC(F)(F)F)cc1OCC(F)(F)F	GSTO1 counter 80, PAD4 inh 55 | GSTO1 inh conf 64

Compound activity deposited in PubChem BioAssay by The Scripps Research Institute Molecular Screening Center.
